This note sets out measurements from PubChem BioAssay AID2315 (National Center for Advancing Translational Sciences (NCATS), 2010).

Several values for one entry are separate records, joined by “and”; a condition that tells them apart may be missing. Equal values may be shown once. Screen size: about 290,000 compounds; about 27,000 (9.3%) were called active. No stated cut-off is given here; in the data, active means inhibition mostly above about 28% (no sharp cut-off); inactive means mostly below about 43%. Only a selection was taken, and actives are over-represented in it overall.

This assay is described as follows: A qHTS for Small Molecule Inhibitors of Shiga Toxin. Further: 0% is about no effect. The note with it: Vero cells, Shiga toxin protein synthesis inhibition reporter; at 38.7 µM, hits give high values.
As to `CC(C)C(OC(=O)c1cccs1)C(=O)NC1CCCCC1` (stereo not drawn), the inhibition is 8.34% (inactive). With `CCN1C(=O)/C(=c2\s/c(=C3\Sc4ccccc4N3C)c(=O)n2C)N(C)C1=S`, the inhibition is 40.9% (active). With `Cc1cnc(C(=O)OCC(=O)N2CCc3ccccc32)cn1`, the inhibition is -4.93% (inactive). On to `CCC(C)[C@H](NC(=O)N1c2ccccc2NC(=O)[C@@H]1C(C)C)C(=O)N[C@@H](Cc1ccccc1)C(=O)O` (stereo partly drawn), for which the inhibition was -1.75% (inactive). Consider `CCn1c(SCC(=O)NC2=NCCS2)nnc1C(C)NC(=O)c1ccccc1F` (stereo not drawn), for which the inhibition was -15.6% (inactive). With `Cc1cc(C(=O)N/N=C/c2ccccn2)c2ccccc2n1` the figure was -6.51% (inactive). With `Cc1ccc(C(=O)Nc2ccc(NC(=O)c3cccs3)cc2)c(C)c1`, the inhibition was 2.76% (inactive).

As for `Cc1ccc2[nH]c3c(=O)n(CC(=O)NCCc4ccc(Cl)cc4)ncc3c2c1`, the inhibition is 21.6% (inactive).

Take `CS(=O)(=O)N(Cc1ccccc1)c1ccc(C(=O)NN=C2CCCCCC2)cc1`: the inhibition was 0.281% (inactive). Turning to `CC(=O)c1ccc(NC(=O)c2ccc(-n3cncn3)c([N+](=O)[O-])c2)cc1`, the inhibition was -21.9% (inactive). As to `O=C(c1cc(-c2ccc(F)cc2)on1)N1CCN(c2ccc(F)cc2)CC1`, the inhibition is -1.74% (inactive). The value for `O=C(/C=C/c1ccc(N2CCOCC2)cc1)c1ccccc1` was 68% (active); that for `Cc1ccc(C(=O)NC(=S)NCCN2CCOCC2)cc1` was 57.3% (active); that for `C=CCn1c(SCc2c(C(=O)OC)sc(N)c2C(=O)OC)nnc1-c1ccc(Cl)cc1` was -13.4% (inactive). For the compound `O=c1o[nH]c(-c2ccccc2)c1N=Nc1c(F)cccc1Cl`, the inhibition was -2.82% (inactive). As to `CSCCNC(=O)c1ccc2nc(Cc3ccccc3F)oc2c1`, the inhibition was 49.7% (active). In the case of `O=C(Nc1ccc2c(c1)OCCO2)C(c1ccc(F)cc1)N1CCCCC1` (stereo not drawn), the inhibition was 5.25% (inactive).

Turning to `CN1CCN(c2ccccc2NC(=O)COc2ccc(C3CCCCC3)cc2)CC1`, the inhibition was 16.9% (inactive). Take `N=c1oc2ccccc2cc1C(=O)NCc1ccccc1`: the inhibition was 52.2% (active).

Regarding `CC(=O)Nc1ccc(NC(=O)CSc2nnnn2-c2ccccc2F)cc1`, the inhibition is 61.1% (inactive). Consider `CCCNC(=O)CCc1c(C)nc2c(c(C)nn2-c2ccc(C)cc2)c1C`, for which the inhibition was -2.23% (inactive). Consider `COc1cc(C2C(C(=O)c3ccco3)=C(O)C(=O)N2c2cc(C)on2)ccc1OCc1ccccc1` (stereo not drawn), for which the inhibition is -4.72% (inactive). As to `CC(C)CCNC(=O)c1ccc2c(Cl)c3c(nc2c1)CCC3`, the inhibition was 70.3% (active). As for `CC(C)CC(=O)N1CCN(Cc2cccc(Cl)c2)CC1`, the inhibition is -12.6% (inactive). Regarding `COc1ccc(OCCCn2cccc2/C=C2/C(=N)N3OC(C)=CC3=NC2=O)cc1`, the inhibition is 47.7% (active). Consider `Cc1cc(NC(=O)Nc2ccc(Cl)cc2)n(-c2ccccc2)n1`, for which the inhibition is 15.7% (inactive). For `C=CCN(CC=C)C(=O)COC(=O)c1n[nH]c2ccccc12`, the inhibition is 10.1% (inactive). Take `COc1cc(C(=O)NCCOC(=O)c2cccc(N(C)C)c2)cc(OC)c1OC`: the inhibition was -2.34% (inactive).

For the compound `COc1ccc(N(CC(=O)Nc2ccc(F)c(F)c2)S(=O)(=O)c2c(C)[nH]c(=O)[nH]c2=O)cc1`, the inhibition was -5.76% (inactive). For the compound `O=C(Nc1ccc(C2CC2(Cl)Cl)cc1)c1cccc([N+](=O)[O-])c1` (stereo not drawn), the inhibition is 76.3% (active). With `O=S(=O)(Nc1ccc2cn[nH]c2c1)c1ccccc1` the figure was 24% (inactive); with `CCOC(=O)c1csc(CCNC(=O)c2oc3c(Cl)cc(C)cc3c2C)n1`, 43.9% (inactive). `Cc1ccc(NS(=O)(=O)c2ccc(-c3coc(C)n3)cc2)c(C)c1`: the inhibition was -3.55% (inactive). `CCNS(=O)(=O)c1ccc(CCC(=O)N2CCN(c3cc(Cl)ccc3C)CC2)cc1`: the inhibition was -3.72% (inactive). In the case of `COC(=O)c1ccc(NC(=O)CSc2nc(N)c(NC(=O)c3ccc(Br)o3)c(=O)[nH]2)cc1`, the inhibition was -12.8% (inactive). Regarding `Cc1cc(/C=C2/NC(=O)NC2=O)c(C)n1-c1cccnc1`, the inhibition was 44.4% (inactive).

With `Nc1nonc1-c1noc(-c2ccc(Br)o2)n1`, the inhibition was 24.2% (inactive). As to `Cc1ccc(CNC(=O)C2(C(F)(F)F)C/C(=C\Cc3ccccc3)CCCO2)o1` (stereo not drawn), the inhibition was -4.26% (inactive) and 0.0699% (inactive). With `Cc1ccc(Nc2nc(C)cc(C)c2C(N)=O)cc1`, the inhibition was -8.95% (inactive). For the compound `COc1ccc(N(C)C(=O)C2CCN(S(=O)(=O)c3cccc4nsnc34)CC2)cc1`, the inhibition was 8.11% (inactive). With `CCN(CC)CCN(C(=O)c1ccc(S(=O)(=O)N2CCOCC2)cc1)c1nc2cc3c(cc2s1)OCCO3` the figure was 44.5% (active); with `Cc1ccc(N2CCN(/N=C/c3cccs3)CC2)cc1`, 13.1% (inactive). For the compound `COc1ccc2c(C)cc3nnnn3c2c1`, the inhibition was -4.48% (inactive).

Take `CCc1ccc(NC(=O)NC(C)c2ccc3c(c2)OCO3)cc1` (stereo not drawn): the inhibition was -6.59% (inactive). In the case of `O=C(Nc1ccc2c(c1)OCO2)c1sc2cc(Cl)ccc2c1Cl`, the inhibition was -13.4% (inactive). With `COc1ccc(-n2cnc3cc(C(=O)NC4CCCC4)ccc32)cc1` the figure was -10.6% (inactive); with `CCOc1ccc(-n2c(N)c(C(=O)NCC3CCCO3)sc2=S)cc1` (stereo not drawn), -14.3% (inactive).

`Cc1ccc(S(=O)(=O)N/N=C(\c2ccccc2)C2CC2)cc1`: the inhibition is -3.31% (inactive).

Consider `CCn1c(CSc2nc(C)cc(C)n2)nnc1SCC(N)=O`, for which the inhibition is -9.49% (inactive).

As for `CN(CC(=O)N1CCN(c2ccccc2)CC1)S(=O)(=O)c1cccs1`, the inhibition was 63.8% (active). On to `Cc1ccc(C(=O)NC23CC4CC(CC(C4)C2)C3)c(Cl)c1`, for which the inhibition was 6.22% (inactive). With `N#Cc1ccc(C2N=C(c3ccccc3)NO2)cc1` (stereo not drawn) the figure was 89.5% (active); with `COc1ccc(-n2ncc3c(N4CCCc5ccccc54)ncnc32)cc1`, 113% (active); with `O=C(c1ccc(Br)o1)N1CCN(CCOc2ccccc2)CC1`, -4.41% (inactive). With `CCOc1ccc(CN2CCN(CCCc3ccccc3)C(CCO)C2)cc1` (stereo not drawn), the inhibition is 1.09% (inactive). In the case of `CCOC(=O)c1ccc(NC(=O)CCn2c(=O)oc3ccccc32)cc1`, the inhibition is -8.48% (inactive). `O=C(Nc1cccc(Br)c1)c1ccc2snnc2c1`: the inhibition is 64% (active). Regarding `COc1ccc(NC(=O)Nc2cccc3cccnc23)cc1`, the inhibition was 79.2% (active).

As to `COc1ccc(C(=O)C2CCCN(S(=O)(=O)c3cccc(C)c3)C2)c(C)c1` (stereo not drawn), the inhibition was -2.5% (inactive). Regarding `COc1ccc(CCNc2nc3ccc(C)cc3n3cnnc23)cc1OC`, the inhibition is 4.18% (inactive). With `COc1ccc(-c2cc(=O)oc3cc(OC(C)C(=O)Nc4ccc(CN5CCOCC5)cc4)ccc23)cc1` (stereo not drawn) the figure was -3.54% (inactive); with `O=C(Nc1cccc(Cl)c1N1CCOCC1)c1cccnc1`, -2.36% (inactive); with `Cc1ccnc(NC(=O)CCNS(=O)(=O)c2ccc(C)c(C)c2)c1`, 75.2% (active).

`COCCN1CCN(C(=O)c2cc(COc3ccc(F)cc3Cl)on2)CC1`: the inhibition was -23.4% (inactive). Take `O=C(c1ccc2c(c1)N(Cc1ccc(F)cc1)C(=O)c1ccccc1S2(=O)=O)N1CCN(c2ccccn2)CC1`: the inhibition is -2.78% (inactive). `O=C(Cc1ccsc1)N1CCN(S(=O)(=O)c2cc(C(F)(F)F)cc(C(F)(F)F)c2)CC1`: the inhibition was -17.3% (inactive). The value for `CCc1nn(CCCC(=O)Nc2ccc(C)cc2C)c(=O)c2cc3occc3n12` was -5.79% (inactive); that for `Cc1ccc2occ(/C=N/NC(=O)c3ccccc3C)c(=O)c2c1` was 9.81% (inactive); that for `COCCCNC(=O)COc1cc(C)c(Cl)c(C)c1` was -11.4% (inactive). With `CCOC(=O)c1nn(-c2cccc(C)c2)cc1C(=O)c1ccccc1`, the inhibition is 152% (active). With `CN(C)c1ccc(/C=N/NC(=O)c2ccc(Cn3cc(Br)cn3)o2)cc1` the figure was 73.5% (active); with `Cc1cccc(COc2ccccc2/C=N/Nc2ccc([N+](=O)[O-])cc2)c1`, -8.03% (inactive). Regarding `O=C(CSc1ccsc1[N+](=O)[O-])N1CCCCC1`, the inhibition is 6.79% (inactive).

With `O=C(CN1CCN(S(=O)(=O)c2cc(Cl)ccc2Cl)CC1)c1ccc(O)c(O)c1`, the inhibition was -3.28% (inactive). As for `COc1ccc2cc(C(=O)O)n(CC(=O)c3ccccc3)c2c1`, the inhibition is -10.5% (inactive). With `COc1ccc(Nc2ncc(F)c(N3CCOCC3)n2)cc1`, the inhibition was 68.5% (active). Take `CCOc1cc(/C=C2\SC(N3CCCC(C)C3)=NC2=O)ccc1O` (stereo not drawn): the inhibition was 60.1% (active).

As to `COc1ccc(COCC(O)CN2CCC(C(N)=O)CC2)cc1` (stereo not drawn), the inhibition is 18.1% (inactive). In the case of `O=C(COc1nsnc1N1CCOCC1)Nc1ccccc1Cl`, the inhibition is 5.96% (inactive).

As for `O=C(c1cc(S(=O)(=O)N2CCOCC2)ccc1Cl)N1CCOCC1`, the inhibition is -6.61% (inactive). In the case of `C/C(=C\C(=O)c1cccnc1)Nc1ccc(C)c(C)c1`, the inhibition is 43.6% (inactive). For the compound `COc1ccc(CC(=O)NC2CCSc3ccccc32)cc1OC` (stereo not drawn), the inhibition is -2.96% (inactive).

For the compound `Cc1c(NC(=O)Nc2cccc([N+](=O)[O-])c2)c(=O)n(-c2ccccc2)n1C`, the inhibition was -5.21% (inactive).

For the compound `Cc1c(OC(C)C(=O)NCC2CCC(C(=O)O)CC2)ccc2c1oc(=O)c1ccccc12` (stereo not drawn), the inhibition was -3.63% (inactive). As for `CC(C)CC(CC(C)C)=NNC(=O)c1ccc(CSc2nncn2C)cc1`, the inhibition was 16% (inactive).

`CCCCc1ccc(NC(=S)N2CCCC(CO)C2)cc1` (stereo not drawn): the inhibition was 87.2% (active). Take `Cc1ccc(C(=O)NC(=S)Nc2ccccc2C)cc1`: the inhibition is 97.5% (active). In the case of `O=C(NCCN1CCN(C(=O)c2cccc([N+](=O)[O-])c2)CC1)C(=O)NCc1ccc(Cl)cc1`, the inhibition was -5.68% (inactive). As for `Cc1nn(-c2ccccc2)c2c1c(C)c(CCC(=O)NCC1CCCO1)c(=O)n2C` (stereo not drawn), the inhibition is -2.28% (inactive).

With `O=C(Nc1ccc(NC(=O)c2cccs2)cn1)c1ccco1`, the inhibition was 27.3% (inactive). As for `COc1ccccc1Oc1ccc(N2CC(C(=O)OCC(=O)c3ccc(F)cc3)CC2=O)cc1` (stereo not drawn), the inhibition was 7.33% (inactive).

Consider `CC(=O)NCC(=O)N1CCC(n2nccc2NC(=O)CCCc2ccccc2)CC1`, for which the inhibition is 30.2% (inactive).

`CC1CCCCC1NC(=O)CCS(=O)(=O)c1ccc2c(c1)NC(=O)CO2` (stereo not drawn): the inhibition is 49.7% (inactive).

As for `COc1cccc(-c2coc3cc4oc(=O)c(CC(=O)O)c(C)c4cc23)c1`, the inhibition was 5.32% (inactive). For the compound `CN(C)/C=C(/C(=O)c1ccccc1)S(=O)(=O)c1ccc(Cl)cc1`, the inhibition was 13.2% (inactive). As to `O=C(c1ccco1)N1CCN(C(=O)c2cc(-c3ccccc3F)no2)CC1`, the inhibition is 66.3% (active). `COC(=O)c1cc2c(N)c(C(=O)c3ccc(Cl)cc3)sc2nc1C(OC)OC`: the inhibition was -1.42% (inactive).

With `O=C(c1ccccc1F)N(Cc1ccccc1)Cc1ccccc1`, the inhibition was 18% (inactive).
